In all, about 310,000 compounds went through this assay and about 14,000 (4.5%) showed an effect of 50% or more. The effect is printed as a negative number. For the sample, strong results were picked, then their nearest neighbours and some compounds at random.
The compounds below were run against human ether-à-go-go-related gene (hERG) potassium channel (human, UniProt Q12809) (assay: primary screen, population patch clamp on CHO cells stably expressing hERG; higher = less effect of the substance).
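Further: peak tail current of the secondary pulse compared with the same well before compound.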

Chain of human ether-à-go-go-related gene (hERG) potassium channel (Q12809 whole entry, looked up): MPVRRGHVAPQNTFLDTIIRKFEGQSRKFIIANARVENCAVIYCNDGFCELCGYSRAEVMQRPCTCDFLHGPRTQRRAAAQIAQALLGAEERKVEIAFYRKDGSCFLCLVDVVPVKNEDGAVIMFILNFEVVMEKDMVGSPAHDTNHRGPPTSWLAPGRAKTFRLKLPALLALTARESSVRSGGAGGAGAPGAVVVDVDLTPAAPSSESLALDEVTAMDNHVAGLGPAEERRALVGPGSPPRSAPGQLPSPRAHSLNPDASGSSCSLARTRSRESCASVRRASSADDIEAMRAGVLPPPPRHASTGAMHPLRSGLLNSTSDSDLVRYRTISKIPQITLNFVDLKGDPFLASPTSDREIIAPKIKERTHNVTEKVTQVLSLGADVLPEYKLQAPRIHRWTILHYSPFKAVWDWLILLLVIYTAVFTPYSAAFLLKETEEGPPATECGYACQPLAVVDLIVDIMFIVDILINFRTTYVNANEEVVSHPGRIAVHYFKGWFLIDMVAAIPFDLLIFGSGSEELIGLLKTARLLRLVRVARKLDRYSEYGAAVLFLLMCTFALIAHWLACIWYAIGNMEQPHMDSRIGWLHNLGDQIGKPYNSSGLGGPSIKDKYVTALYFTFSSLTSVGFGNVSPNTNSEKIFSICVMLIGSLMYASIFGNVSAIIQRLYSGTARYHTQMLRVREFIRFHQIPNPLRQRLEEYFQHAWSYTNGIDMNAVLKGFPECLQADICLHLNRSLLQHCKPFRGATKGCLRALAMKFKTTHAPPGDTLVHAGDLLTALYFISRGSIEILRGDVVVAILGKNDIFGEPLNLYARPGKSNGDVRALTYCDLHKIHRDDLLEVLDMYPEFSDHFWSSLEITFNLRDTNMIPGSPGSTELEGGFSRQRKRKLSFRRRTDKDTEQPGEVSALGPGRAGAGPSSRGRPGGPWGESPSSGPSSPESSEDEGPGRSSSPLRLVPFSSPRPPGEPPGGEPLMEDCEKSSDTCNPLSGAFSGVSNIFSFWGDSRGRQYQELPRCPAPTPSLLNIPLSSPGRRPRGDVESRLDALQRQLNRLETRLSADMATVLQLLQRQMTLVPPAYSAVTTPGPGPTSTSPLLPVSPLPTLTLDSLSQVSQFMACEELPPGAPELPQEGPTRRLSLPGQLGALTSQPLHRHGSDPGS

Compound	hERG current change (%, negative = inhibition) at 10uM
Cc1ccccc1NC(=O)CSc1nc2ccccc2c2nc(CCn3cncc3C)nn12	-55.6%
COc1ccc(Nc2nc(NCCCN3CCOCC3)nc(N)c2[N+](=O)[O-])cc1	-22%
O=C(Nc1c(C(=O)N2CCC(N3CCCCC3)CC2)oc2ccccc12)c1ccc(F)cc1	-65.8%
CCC(C(=O)NC(C)(C)C)N(Cc1ccco1)C(=O)CNS(=O)(=O)c1ccc(OC)cc1 (stereo not shown)	7.49%
CC(CNC(=O)c1ccc(OC2CCN(Cc3ccccn3)CC2)cc1)c1ccccc1 (stereo not shown)	-76.5%
OCCC1CN(Cc2nc(-c3ccccc3)cs2)CCN1Cc1ccc(F)cc1 (stereo not shown)	-69.8%
CCOC(=O)C1CCN(C(=O)C(C)c2ccc([N+](=O)[O-])cc2)CC1 (stereo not shown)	-21.4%
COc1cc2c(cc1OC)C(C(=O)N1CCOCC1)C(c1cccs1)N(C)C2=O (stereo not shown)	4.09%
Cl.O=C(CCCN1CCC(c2ccccc2)C1)c1ccc2c(c1)OCCO2 (stereo not shown)	-70.3%
c1ccc(CCN2CCC(N3CCN(c4ccccc4)CC3)CC2)cc1	-66.4%
CCc1c(C)sc(NC(=O)Cc2ccccc2OC)c1C(=O)N1CCOCC1	-16.4%
CCOC(=O)C1CCCN(C(=O)COc2ccc(N(C)S(=O)(=O)c3ccc(F)cc3)cc2)C1 (stereo not shown)	-66.5%
O=C(NC1CCC(O)CC1)c1ccc(-c2ccc([N+](=O)[O-])cc2)o1 (stereo not shown)	-76.2%
CC(O)c1c(OCc2ccccc2)ncnc1OCc1ccccc1 (stereo not shown)	-15.5%
O=C(CCC(=O)NNC(=O)COc1ccc(Br)cc1Br)NCc1ccccc1	16.9%
CN1CCN(C(N)=NC(=O)c2ccccc2)CC1	6.76%
CCOCCCn1c(=N)c(C(N)=S)cc2c(=O)n3cccc(C)c3nc21	-82.6%
COCCNC(=O)c1ccc(CSCc2cccc(Cl)c2)o1	-7.69%
O=C(NCc1nc2ccccc2[nH]1)C1=C[C@@H](c2ccccc2)C[C@@H](OCCCCO)O1	-46.5%
c1ccc2c(c1)NC1(CCCC1)n1c-2nc2ccccc21	-9.46%
Cc1nnc(-c2cnn(C)c2N)n1Cc1ccc2c(c1)OCO2	5.96%
c1cc2c(cc1C1=NNC(=NC3CC3)SC1)OCCO2	16.8%

Compound	hERG current change (%, negative = inhibition) at 10uM
O=C(CSc1ncc(-c2ccccc2)nn1)NCc1ccco1	-23.6%
CC(C)c1ccc(OCCCCCN2CCOCC2)cc1.O=C(O)C(=O)O	-24.9%
CCc1nnc(NC(=O)CSc2nnc(-c3ccoc3C)n2-c2ccccc2)s1	-3.54%
O=C(O)c1ccc(Cl)c(S(=O)(=O)N(Cc2ccccc2)c2ccccc2)c1	7.76%
O=C(Cn1cnc2c(nnn2Cc2ccccc2F)c1=O)N1CCN(c2ccccc2)CC1	-31.2%
Clc1ccc(C[n+]2cc(-c3ccccc3)n3c2CCC3)cc1Cl.[Cl-]	-45.1%
CC1Cc2nc(SCC(=O)N3CCCC3)n(C)c(=O)c2S1 (stereo not shown)	-7.79%
CCn1c(CCNC(=O)c2ccc(F)cc2)nc2ccccc21	-33.9%
CCc1ccc2[nH]c(=O)c(C(c3nnnn3CCOC)N3CCN(c4ccccc4)CC3)cc2c1 (stereo not shown)	-11.6%
O=C(CC1SC(=O)N(Cc2ccccc2)C1=O)Nc1nccs1 (stereo not shown)	3.22%
CC(C)NCC(O)COc1c(F)cc(Br)cc1F.Cl (stereo not shown)	-4.33%
O=c1cc(Nc2ccc3c(c2)OCCO3)[nH]c(=O)n1-c1ccc(Cl)cc1	-0.327%
c1ccc2c(OCCCCN3CCCC3)cccc2c1	-27.1%
COC(=O)c1ccc(Oc2coc3cc(OCc4cnn(-c5ccccc5)c4)ccc3c2=O)cc1	7.07%
CC(Sc1ncnc2ccccc12)C(=O)Nc1ccc2c(c1)OCCO2 (stereo not shown)	5.25%
CCOC(=O)N1CCN(CC(=O)Nc2ccc(F)cc2)CC1	-82%
N#CCC(=O)N/N=C/c1ccc(OCc2ccccc2)cc1	11.3%
Cc1cnc(NC(=O)CCCNC(=O)c2ccc(Cl)cc2)s1	12.8%
Cc1ccc(NC(=O)CNC(=O)c2ccco2)nc1	17.3%
O=C(O)/C=C/c1ccc2ccccc2n1	2.35%
COc1ccc(NC(=O)CSc2nc3ccccc3nc2N2CCCC2)c(OC)c1	24.1%

From PMC4336329 (PLoS ONE, 2015)
